Test results published in the supplement of paper PMC8975748.
Where a name gives a salt, the structure may show the parent alone. ± gives the standard deviation of the averaged measurements.

How the values were obtained:
[1] = test system: Saccharomyces cerevisiae BY4741 SeMeCo community; test: mean cell size (pixel area) (pixels); higher = larger cells; details: 10 µM; 24 h; SM minimal medium
Procedure, shortened: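 Plates of 384 wells were acoustically predosed with drug at a final 10 µM in SM medium, and 70 µl of a Saccharomyces cerevisiae BY4741 preculture diluted from OD600 = 1.0 to OD600 = 0.3 was added for 24 h. The yeast formed a four-plasmid fluorescent community in which each plasmid complements one auxotrophy and carries a fluorescent marker. Fixed cells were imaged by automated confocal microscopy and analysed in Harmony for mean cell pixel area per well. Values are means of 3 replicates. Same SeMeCo high-content imaging drug screen: Selleck FDA-approved drugs at 10 µM, 24 h in SM medium, 384-well plates, 3 replicates.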

[2] = test system: Saccharomyces cerevisiae BY4741 SeMeCo community; test: z-score of subpopulation abundance vs DMSO median, subpopulation auxotrophic for L; higher = larger share of this subpopulation than in DMSO controls; details: 10 µM; 24 h; SM minimal medium; subpopulation (auxotrophy): L
Procedure, shortened: (§1)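 Subpopulation abundance was reported as a z-score against the median of vehicle wells. The Saccharomyces cerevisiae BY4741 community, carrying four plasmids that each restored one auxotrophy and encoded a distinct fluorescent protein, was grown 24 h in minimal SM medium in 384-well plates holding library drugs at 10 µM final. Cells were paraformaldehyde-fixed and imaged by automated confocal microscopy, with single-auxotroph fluorescent strains used for thresholds and autofluorescence correction.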

[3] = test system: Saccharomyces cerevisiae BY4741 SeMeCo community; test: z-score of subpopulation abundance vs DMSO median, subpopulation auxotrophic for H; higher = larger share of this subpopulation than in DMSO controls; details: 10 µM; 24 h; SM minimal medium; subpopulation (auxotrophy): H
Procedure, shortened: as §1

[4] = test system: Saccharomyces cerevisiae BY4741 SeMeCo community; test: z-score of subpopulation abundance vs DMSO median, subpopulation auxotrophic for LU; higher = larger share of this subpopulation than in DMSO controls; details: 10 µM; 24 h; SM minimal medium; subpopulation (auxotrophy): LU
Procedure, shortened: as §1

[5] = test system: Saccharomyces cerevisiae BY4741 SeMeCo community; test: z-score of subpopulation abundance vs DMSO median, subpopulation auxotrophic for LM; higher = larger share of this subpopulation than in DMSO controls; details: 10 µM; 24 h; SM minimal medium; subpopulation (auxotrophy): LM
Procedure, shortened: as §1

[6] = test system: Saccharomyces cerevisiae BY4741 SeMeCo community; test: z-score of subpopulation abundance vs DMSO median, subpopulation auxotrophic for HM; higher = larger share of this subpopulation than in DMSO controls; details: 10 µM; 24 h; SM minimal medium; subpopulation (auxotrophy): HM
Procedure, shortened: as §1

[7] = test system: Saccharomyces cerevisiae BY4741 SeMeCo community; test: z-score of subpopulation abundance vs DMSO median, subpopulation auxotrophic for HU; higher = larger share of this subpopulation than in DMSO controls; details: 10 µM; 24 h; SM minimal medium; subpopulation (auxotrophy): HU
Procedure, shortened: as §1

[8] = test system: Saccharomyces cerevisiae BY4741 SeMeCo community; test: z-score of subpopulation abundance vs DMSO median, subpopulation auxotrophic for UM; higher = larger share of this subpopulation than in DMSO controls; details: 10 µM; 24 h; SM minimal medium; subpopulation (auxotrophy): UM
Procedure, shortened: as §1

[9] = test system: Saccharomyces cerevisiae BY4741 SeMeCo community; test: z-score of subpopulation abundance vs DMSO median, subpopulation auxotrophic for HL; higher = larger share of this subpopulation than in DMSO controls; details: 10 µM; 24 h; SM minimal medium; subpopulation (auxotrophy): HL
Procedure, shortened: as §1

[10] = test system: Saccharomyces cerevisiae BY4741 SeMeCo community; test: z-score of subpopulation abundance vs DMSO median, subpopulation auxotrophic for HLM; higher = larger share of this subpopulation than in DMSO controls; details: 10 µM; 24 h; SM minimal medium; subpopulation (auxotrophy): HLM
Procedure, shortened: as §1

[11] = test system: Saccharomyces cerevisiae BY4741 SeMeCo community; test: z-score of subpopulation abundance vs DMSO median, subpopulation auxotrophic for HUM; higher = larger share of this subpopulation than in DMSO controls; details: 10 µM; 24 h; SM minimal medium; subpopulation (auxotrophy): HUM
Procedure, shortened: as §1

[12] = test system: Saccharomyces cerevisiae BY4741 SeMeCo community; test: z-score of subpopulation abundance vs DMSO median, subpopulation auxotrophic for HLUM; higher = larger share of this subpopulation than in DMSO controls; details: 10 µM; 24 h; SM minimal medium; subpopulation (auxotrophy): HLUM
Procedure, shortened: as §1

[13] = test system: Saccharomyces cerevisiae BY4741 SeMeCo community; test: z-score of prototroph abundance vs DMSO median; higher = larger share of this subpopulation than in DMSO controls; details: 10 µM; 24 h; SM minimal medium; subpopulation (auxotrophy): Prototroph
Procedure, shortened: as §1

[14] = test system: Saccharomyces cerevisiae BY4741 SeMeCo community; test: z-score of subpopulation abundance vs DMSO median, subpopulation auxotrophic for M; higher = larger share of this subpopulation than in DMSO controls; details: 10 µM; 24 h; SM minimal medium; subpopulation (auxotrophy): M
Procedure, shortened: as §1

[15] = test system: Saccharomyces cerevisiae BY4741 SeMeCo community; test: z-score of subpopulation abundance vs DMSO median, subpopulation auxotrophic for U; higher = larger share of this subpopulation than in DMSO controls; details: 10 µM; 24 h; SM minimal medium; subpopulation (auxotrophy): U
Procedure, shortened: as §1

[16] = test system: Saccharomyces cerevisiae BY4741 SeMeCo community; test: z-score of subpopulation abundance vs DMSO median, subpopulation auxotrophic for LUM; higher = larger share of this subpopulation than in DMSO controls; details: 10 µM; 24 h; SM minimal medium; subpopulation (auxotrophy): LUM
Procedure, shortened: as §1

For `O=C1c2cccc3c2[C@H](CCC3)CN1[C@@H]1CN2CCC1CC2` [Palonosetron], the mean cell size [1] was 12.2 ± 0.14, the “z-score of subpopulation abundance” value [2] was -0.81 and the “z-score of subpopulation abundance” value [3] was -0.77. The “z-score of subpopulation abundance” value [4] was -0.39, the “z-score of subpopulation abundance” value [5] was -0.55 and the “z-score of subpopulation abundance” value [6] was -0.24. The “z-score of subpopulation abundance” value [7] was -0.06, the “z-score of subpopulation abundance” value [8] was 0.49 and the “z-score of subpopulation abundance” value [9] was -0.45. The “z-score of subpopulation abundance” value [10] was -0.49, the “z-score of subpopulation abundance” value [11] was 0.12 and the “z-score of subpopulation abundance” value [12] was -0.4.
In the case of `CC1CCc2c(N3CCC(O)CC3)c(F)cc3c(=O)c(C(=O)O)cn1c23` (centres undefined) [Nadifloxacin], the “z-score of prototroph abundance” value [13] is reported as -0.14, the “z-score of subpopulation abundance” value [14] is reported as 0.33 and the “z-score of subpopulation abundance” value [15] is reported as 0.05. For the same molecule, the “z-score of subpopulation abundance” value [3] was -0.1, the “z-score of subpopulation abundance” value [5] was 0.06 and the “z-score of subpopulation abundance” value [6] was 0. The “z-score of subpopulation abundance” value [8] was -0.28, the “z-score of subpopulation abundance” value [9] was 0 and the “z-score of subpopulation abundance” value [10] was 0.15. The “z-score of subpopulation abundance” value [11] was -0.22 and the “z-score of subpopulation abundance” value [12] was 0.26.
`COc1cc(/C=C/C(=O)N2CCN(CC(=O)N3CCCC3)CC2)cc(OC)c1OC` [Cinepazide maleate] was tested, and the mean cell size [1] was 12.6 ± 0.14, the “z-score of prototroph abundance” value [13] was -0.19 and the “z-score of subpopulation abundance” value [2] was -1.17. For the same molecule, the “z-score of subpopulation abundance” value [15] was 1.16, the “z-score of subpopulation abundance” value [3] was -0.51 and the “z-score of subpopulation abundance” value [4] was 0.47. For the same molecule, the “z-score of subpopulation abundance” value [5] was -1.06, the “z-score of subpopulation abundance” value [6] was -0.1 and the “z-score of subpopulation abundance” value [7] was 0.48. For the same molecule, the “z-score of subpopulation abundance” value [8] was 0.61, the “z-score of subpopulation abundance” value [9] was -0.2 and the “z-score of subpopulation abundance” value [10] was -0.01. For the same molecule, the “z-score of subpopulation abundance” value [11] was -0.05 and the “z-score of subpopulation abundance” value [12] was -0.53.
`Nc1ccc(S(=O)(=O)Nc2cnc3ccccc3n2)cc1` [Sulfaquinoxaline sodium] was tested, and the mean cell size [1] was 12 ± 0.22, the “z-score of prototroph abundance” value [13] was -0.68 and the “z-score of subpopulation abundance” value [2] was -1.08. For the same molecule, the “z-score of subpopulation abundance” value [15] was 1.01, the “z-score of subpopulation abundance” value [3] was -1.04 and the “z-score of subpopulation abundance” value [4] was 0.22. The “z-score of subpopulation abundance” value [6] was 0.61, the “z-score of subpopulation abundance” value [7] was 1.05 and the “z-score of subpopulation abundance” value [9] was -0.29. For the same molecule, the “z-score of subpopulation abundance” value [10] was -0.05, the “z-score of subpopulation abundance” value [11] was 0.79 and the “z-score of subpopulation abundance” value [16] was 0.81. For the same molecule, the “z-score of subpopulation abundance” value [12] was -0.23.
`CC(=O)[O-].[K+]` [Potassium acetate] was tested, and the mean cell size [1] was 12.5 ± 0.15, the “z-score of prototroph abundance” value [13] was 0.52 and the “z-score of subpopulation abundance” value [14] was -0.39. The “z-score of subpopulation abundance” value [2] was -0.45, the “z-score of subpopulation abundance” value [15] was -0.46 and the “z-score of subpopulation abundance” value [3] was -0.01. For the same molecule, the “z-score of subpopulation abundance” value [5] was -0.98, the “z-score of subpopulation abundance” value [6] was -0.29 and the “z-score of subpopulation abundance” value [7] was 0.19. For the same molecule, the “z-score of subpopulation abundance” value [8] was -0.51, the “z-score of subpopulation abundance” value [9] was 0.08 and the “z-score of subpopulation abundance” value [10] was -0.9. For the same molecule, the “z-score of subpopulation abundance” value [11] was -0.43, the “z-score of subpopulation abundance” value [16] was -0.06 and the “z-score of subpopulation abundance” value [12] was -0.44.
`CC1(C)S[C@@H]2[C@H](NC(=O)Cc3ccccc3)C(=O)N2[C@H]1C(=O)O` [Penicillin G Sodium] was tested, and the mean cell size [1] was 12.6 ± 0.34, the “z-score of prototroph abundance” value [13] was 0.77 and the “z-score of subpopulation abundance” value [14] was -0.8. For the same molecule, the “z-score of subpopulation abundance” value [15] was 0.06, the “z-score of subpopulation abundance” value [4] was 0.16 and the “z-score of subpopulation abundance” value [5] was -0.29. For the same molecule, the “z-score of subpopulation abundance” value [6] was -1.14, the “z-score of subpopulation abundance” value [8] was -0.23 and the “z-score of subpopulation abundance” value [9] was -0.32. For the same molecule, the “z-score of subpopulation abundance” value [10] was -0.09, the “z-score of subpopulation abundance” value [16] was -0.52 and the “z-score of subpopulation abundance” value [12] was 1.41.
`C[N+]1(C)CCC(=C(c2ccccc2)c2ccccc2)CC1` [Diphemanil Methylsulfate] was tested, and the mean cell size [1] was 12.6 ± 0.23, the “z-score of prototroph abundance” value [13] was -0.15 and the “z-score of subpopulation abundance” value [2] was -0.56. The “z-score of subpopulation abundance” value [15] was 0, the “z-score of subpopulation abundance” value [3] was -0.27 and the “z-score of subpopulation abundance” value [4] was -0.26. For the same molecule, the “z-score of subpopulation abundance” value [5] was 0.34, the “z-score of subpopulation abundance” value [6] was 0.58 and the “z-score of subpopulation abundance” value [7] was -0.13. The “z-score of subpopulation abundance” value [9] was -0.17, the “z-score of subpopulation abundance” value [11] was 0.68 and the “z-score of subpopulation abundance” value [16] was 0.41. The “z-score of subpopulation abundance” value [12] was -0.18.
In the case of `NCc1ccccc1CC(=O)N[C@@H]1C(=O)N2C(C(=O)O)=C(CSc3nnnn3CC(=O)O)CS[C@H]12` [Ceforanide], the mean cell size [1] is reported as 12.09 ± 0.042, the “z-score of prototroph abundance” value [13] is reported as -0.53 and the “z-score of subpopulation abundance” value [14] is reported as -0.21. For the same molecule, the “z-score of subpopulation abundance” value [15] was -0.98, the “z-score of subpopulation abundance” value [3] was 2.15 and the “z-score of subpopulation abundance” value [4] was 0.89. The “z-score of subpopulation abundance” value [5] was 1.65, the “z-score of subpopulation abundance” value [7] was 0.2 and the “z-score of subpopulation abundance” value [8] was -0.41. The “z-score of subpopulation abundance” value [9] was 2.92, the “z-score of subpopulation abundance” value [10] was 0.46 and the “z-score of subpopulation abundance” value [11] was 0.56. The “z-score of subpopulation abundance” value [16] was 2.06 and the “z-score of subpopulation abundance” value [12] was 1.14.
